In PubChem BioAssay AID1422 (Emory University Molecular Libraries Screening Center, 2008):
Several values for one entry are separate records, joined by “and”; a condition that tells them apart may be missing. Equal entries are not always repeated. In all, about 260,000 compounds went through this assay and about 1,300 (0.5%) were called active.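 How the source made its calls: active means percent inhibition above 40 after rounding to a whole number; inactive means the rest.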 The full list was thinned out, with actives kept by preference. A structure can be active in one record and inactive in another.

Molecular target: Prostaglandin E2 receptor EP2 subtype (Homo sapiens) (UniProt P43116)
Sequence (P43116 whole entry, looked up): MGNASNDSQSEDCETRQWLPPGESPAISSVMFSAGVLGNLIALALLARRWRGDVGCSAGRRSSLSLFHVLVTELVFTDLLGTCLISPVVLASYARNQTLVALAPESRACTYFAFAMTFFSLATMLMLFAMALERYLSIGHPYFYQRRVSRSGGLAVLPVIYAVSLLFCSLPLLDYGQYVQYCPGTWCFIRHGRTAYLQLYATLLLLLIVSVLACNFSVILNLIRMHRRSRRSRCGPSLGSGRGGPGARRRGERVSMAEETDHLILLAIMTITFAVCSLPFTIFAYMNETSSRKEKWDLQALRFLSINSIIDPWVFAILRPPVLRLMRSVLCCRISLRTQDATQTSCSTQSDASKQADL
Test: blockers of PGE2-driven EP2 cAMP signalling – TR-FRET cAMP, C6 glioma cells, primary screen (AID 1422);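 further: rat C6 glioma host cells with rolipram phosphodiesterase inhibitor present; the protocol text gives 20 µM as final concentration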
Conditions: C6 glioma cells expressing human EP2, cAMP TR-FRET; at 25 µM; stronger effect = higher value; cells stimulated with saturating PGE2

inhibition, 113% (active) and 18.5% (inactive):
Oc1c(Cl)cc(Cl)c(Cl)c1Cc1c(O)c(Cl)cc(Cl)c1Cl

inhibition, active:
COc1ccc2[nH]c(=O)c(CN(Cc3cccnc3)S(=O)(=O)c3ccccc3F)cc2c1 45.8%
CCCc1[nH]nc2c1C(c1ccc(Br)s1)C(C#N)=C(N)O2 (stereo unspecified) 51.9%
O=C1C=CC(=O)N1c1ccc(N2CCCCC2)cc1 106%
CC(C)OCCCNc1ncnc2c1[nH]c1ccc(F)cc12 46.2%
COC(=O)/C=C\C(=O)Nc1cccc([N+](=O)[O-])c1 113%
c1ccc(-c2cc3c(NCC4COc5ccccc5O4)ncnc3s2)cc1 (stereo unspecified) 99.7%
CC(Nc1nc(N2CCCC2)nc2ccccc12)c1ccccc1 (stereo unspecified) 48.2%
CC1=CC(C)(C)N(C(=O)CSc2nnc(-c3ccccc3)o2)c2ccc(C)cc21 45.4%
O=C1C=C(c2ccc(Cl)cc2)C(=O)N1Nc1ccccc1 134%
O=S(=O)(O)c1ccc(O)c2ncccc12.O=S(=O)(O)c1ccc(O)c2ncccc12.[Zn] 45.1%

inhibition, inactive:
CCOC(=O)N1CCN(C(=O)COc2ccc(Cl)cc2C)CC1 12.7%
Cc1cc(NC(=O)COC(=O)COc2ccc(Cl)cc2C)c([N+](=O)[O-])cc1C 5.32%
CCn1c(C)cc2cc(NC(=O)CCCn3nc(C)cc3C)ccc21 6.1%
COc1cccc(/C=N/Nc2ncc(C(F)(F)F)cc2Cl)c1O 4.36%
COc1ccc(-n2nnnc2SCC(=O)Nc2ccc(N(C)C)cc2)cc1 8.77%
Cc1cccc(N(CC(=O)NC2CCCC2)C(=O)c2snc(C(=O)NC3CCCCC3)c2N)c1C 13.6%
CC(NC(=O)C1CCN(c2nc3ccccc3n2C)CC1)c1ccccc1 (stereo unspecified) 7.13%
CC(=O)Nc1cccc([N+](=O)[O-])c1 3.91%
C=COCCNC(=O)Cn1nc(C)n2c(cc3occc32)c1=O 7.9%
Cc1cccc2cc(CN(Cc3ccco3)S(=O)(=O)c3cccc4nsnc34)c(=O)[nH]c12 24.1%
COc1ccccc1CC(=O)Nc1ccc([N+](=O)[O-])cc1OC 2.1%
O=C(CN1C(=O)[C@@H]2CCCN2C(=O)c2ccccc21)Nc1ccc2c(c1)OCCO2 6.18%
CC(Sc1nnc(-c2cccnc2)n1-c1ccccc1)C(=O)Nc1ccc(N)cc1 (stereo unspecified) 14.6%
N#CC1=C(N)Oc2cc(O)ccc2C1C1CCCCC1 (stereo unspecified) 7.43%
O=C(NCc1noc(-c2ccccc2)n1)c1cc(-c2ccccn2)n[nH]1 4.63%
CN(C)S(=O)(=O)c1ccc(S(=O)(=O)N2CCN(c3ccccc3F)CC2)cc1 15.4%
O=c1c2ccc(Br)c3cccc(c32)c2nc3ccccc3n12 6.4%
Cc1ccc(C)c(N2C(=O)c3cccc4c(N(C)C)ccc(c34)C2=O)c1 8.88%
O=C(Nc1ccccc1Cl)c1ccc2nsnc2c1 5.72%
CCOc1ccc2nc(NC(=O)c3ccc(NC(C)=O)cc3)sc2c1 11.4%
Cc1ccc2cc(CN(Cc3cccs3)Cc3nnnn3Cc3ccco3)c(=O)[nH]c2c1 12.8%
CCCC(c1nnnn1C1CCCCC1)N1CCN(c2ccccc2)CC1 (stereo unspecified) 5.51%
Oc1ccccc1-c1nc2cnccn2c1NCc1ccccc1 9.33%
Cc1nn(C)cc1S(=O)(=O)N(Cc1ccncc1)C1CC1 7.77%
COc1ccccc1CNS(=O)(=O)c1ccc(S(=O)(=O)N2CCC(C)CC2)cc1 4.43%
COCC(=O)Nc1cc(C)on1 7.17%
Cc1ccc2[nH]c(=O)c(CN(Cc3ccccc3Cl)C(=O)N3CCCC3)cc2c1 11.3%
CC(C)(C)NC(=O)Cn1nc(-c2nccc3ccccc23)oc1=O 2.81%
Cc1ccc(NC=C2C(=O)OC(C)(C)OC2=O)cc1Cl 10%
CCc1cccc2cc3c(N)c(C(=O)Nc4cc(OC)ccc4OC)sc3nc12 5.34%
O=C(CN1N=C(c2ccccc2)Cn2c(cc3sccc32)C1=O)NCC1CCCO1 (stereo unspecified) 4.16%
COc1ccc(C(c2nnnn2CC2CCCO2)N2CCN(C3CCCCC3)CC2)cc1 (stereo unspecified) 1.12%
CCc1nnc(NC(=O)CSc2nnnn2-c2ccc(F)cc2)s1 7.48%
O=c1[nH]c2cc3c(cc2cc1CN(Cc1cccnc1)S(=O)(=O)c1ccc(Cl)cc1)OCCO3 19.4%
Cc1ccc2c(c1)C1CN(C)CCC1N2C(=S)Nc1ccc(Cl)cc1Cl (stereo unspecified) 15.3%
NC(N)=N/N=C/c1ccc(Cl)c([N+](=O)[O-])c1 5.88%
Cc1ccc(CN(Cc2cc3c(C)cc(C)cc3[nH]c2=O)C(=O)NC2CCCCC2)cc1 8.55%
COc1ccccc1NC(=O)C1=C(C)NC2=C(C(=O)CCC2)C1c1ccc(C)o1 (stereo unspecified) 2.07%
COc1ccccc1NC(=O)CSc1ncnc2sc3c(c12)CCC(C)C3 (stereo unspecified) 15.3%
Cc1nnc2sc(-c3ccc(NC(=O)c4ccc(Br)o4)cc3)nn12 15%
c1ccc2c(c1)OCC(CNc1ncnc3nc[nH]c13)O2 (stereo unspecified) 10.3%
Cc1cccc(NC(=S)N(Cc2cc3ccc(C)c(C)c3[nH]c2=O)CC2CCCO2)c1 (stereo unspecified) 8.93%
CCOc1ccc2nc(SCC(=O)Nc3ccc(OC)cc3)sc2c1 6.3%
Cc1ccc(C(=O)C2=C(O)C(=O)N(Cc3ccccc3)C2c2ccncc2)o1 (stereo unspecified) 17.6%
COc1ccccc1N=C1Sc2nc3cc4c(cc3cc2CN1CC1CCCO1)OCO4 (stereo unspecified) 9.09%
